High-throughput results: PubChem BioAssay, National Center for Advancing Translational Sciences (NCATS)
RECQ1 helicase: qHTS Assay for Inhibitors of RecQ-Like Dna Helicase 1 (RECQ1) | ATP-dependent DNA helicase Q1 (Homo sapiens), P46063 | RECQ1 DNA unwinding, red fluorescence kinetic read | Potency, µM (series often up to 57.3 µM), without a hit: at the highest dose activity, negative = inhibition, hits mostly inhibitors | actives 0.54% (n = 240,000) | AID 2549, 2010;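 also: plate controls were vehicle for no effect and no enzyme for full effect; nearly all actives have a fitted effect of over 30% in size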
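RECQ1T1 50 nM; forked duplex (20 bp + 30-nt ss tails) 200 nM, ATP 2 mM final; pH 8.0, 2 mM MgCl2, 2.5 ug/ml poly(dI-dC); 15 min compound preincubation; discontinuous kinetic read over 2 h at RT.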
FEN1 inh: qHTS Assay for the Inhibitors of Human Flap endonuclease 1 (FEN1); P39748; Recombinant FEN1 flap cleavage, fluorescence, 15 min; Potency, µM (top dose mostly 114 µM), inactives show at the top dose activity change, negative = inhibition, actives largely listed as inhibitors; actives 0.35% (n = 390,000); also: % is scaled to controls: 0 for no effect and ±100 for the full control effect; nearly all actives have a fitted effect of over 65% in size
Target sequence (P39748 whole entry, looked up): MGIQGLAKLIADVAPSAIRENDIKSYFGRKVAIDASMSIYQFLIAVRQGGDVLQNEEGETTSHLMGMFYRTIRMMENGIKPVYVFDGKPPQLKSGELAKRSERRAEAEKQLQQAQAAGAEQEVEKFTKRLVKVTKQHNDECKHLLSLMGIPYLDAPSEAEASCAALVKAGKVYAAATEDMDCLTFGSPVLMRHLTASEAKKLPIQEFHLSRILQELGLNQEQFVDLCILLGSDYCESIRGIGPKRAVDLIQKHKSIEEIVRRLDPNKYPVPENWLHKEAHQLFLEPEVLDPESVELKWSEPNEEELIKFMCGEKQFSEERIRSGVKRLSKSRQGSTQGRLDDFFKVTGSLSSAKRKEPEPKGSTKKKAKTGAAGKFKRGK
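Nuclease activity of 10 nM FEN1 was measured after 15 min of room-temperature exposure to titrated compounds, by adding 50 nM flap substrate and reading plates at 0 and 15 min.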
WRN helicase inh-1: qHTS for Inhibitors of WRN Helicase; Bifunctional 3'-5' exonuclease/ATP-dependent helicase WRN (Homo sapiens), Q14191; WRN helicase unwinding, fluorescent forked duplex, kinetic; Potency, µM (top dose mostly 114 µM), for the others: at the top dose activity change, negative = inhibition, hits mostly inhibitors; actives 0.46% (n = 360,000); AID 651768, 2012; also: % is scaled to controls: 0 for no effect and ±100 for the full control effect; nearly all actives have a fitted effect of over 55% in size
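Screening of the MLSMR collection measured strand separation of a quenched forked DNA duplex (100 nM) by 20 nM WRN with 2 mM ATP, all final. Compounds were preincubated with enzyme 15 min at room temperature.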
BLM helicase inh-1: qHTS Assay for Inhibitors of Bloom's syndrome helicase (BLM); Potency, µM (series often up to 56.1 µM), for inactives: at the top dose activity change, negative = inhibition, hits mostly inhibitors; recombinant BLM DNA unwinding, fluorescence dequenching; AID 2528, 2010; RecQ-like DNA helicase BLM (Homo sapiens), P54132; actives 0.2% (n = 350,000);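 also: plate controls were vehicle for no effect and no enzyme for full effect; nearly all actives have a fitted effect of over 35% in size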
APE1 inh: qHTS Assay for Inhibitors of the Human Apurinic/apyrimidinic Endonuclease 1 (APE1); DNA repair nuclease/redox regulator APEX1 (Homo sapiens), P27695; recombinant APE1, TAMRA/BHQ-2 abasic DNA cleavage fluorescence; Potency, µM (series often up to 65.8 µM), inactives show at the highest dose activity change, negative = inhibition, hits mostly inhibitors; actives 0.35% (n = 350,000);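 also: plate controls were vehicle for no effect and reference inhibitor for full effect; nearly all actives have a fitted effect of over 55% in size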
Target sequence (P27695 whole entry, looked up): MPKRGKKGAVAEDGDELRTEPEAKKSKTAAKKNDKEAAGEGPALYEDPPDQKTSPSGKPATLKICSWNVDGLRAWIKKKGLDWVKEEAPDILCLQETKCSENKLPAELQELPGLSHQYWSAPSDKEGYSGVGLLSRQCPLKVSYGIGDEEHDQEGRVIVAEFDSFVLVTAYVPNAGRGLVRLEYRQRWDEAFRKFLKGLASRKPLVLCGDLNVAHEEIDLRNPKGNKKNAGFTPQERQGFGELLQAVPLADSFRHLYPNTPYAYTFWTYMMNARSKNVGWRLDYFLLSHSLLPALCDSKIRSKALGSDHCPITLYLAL
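Quantitative HTS: incision of a TAMRA/BHQ-2 double-stranded substrate bearing a tetrahydrofuran abasic site by 0.75 nM APE1 raises fluorescence. Substrate 50 nM final, added after 15 min compound preincubation at room temperature; progress as third-minus-first kinetic read difference.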
WRN helicase inh-2: qHTS for Inhibitors of WRN Helicase: Confirmatory Assay for Cherry-picked Compounds; Potency, µM (series often up to 57.1 µM), without a hit: at the highest dose activity, negative = inhibition, actives largely listed as inhibitors; AID 720497, 2013; shares compounds with WRN helicase inh-1; actives 63% (n = 610); WRN helicase DNA unwinding, fluorescence kinetic; also: nearly all actives have a fitted effect of over 65% in size
TO displacement: qHTS for Inhibitors of WRN Helicase: Thiazole Orange DNA Binding Counterscreen | shares compounds with WRN helicase inh-1 | thiazole orange DNA binding displacement, fluorescence | Potency, µM (doses to about 57.1 µM), for the others: at the top dose activity change, negative = inhibition, actives largely listed as inhibitors | actives 10% (n = 610) | AID 720499, 2013;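 also: drop in dye fluorescence marks compound binding to DNA; % is scaled to controls: 0 for no effect and ±100 for the full control effect; nearly all actives have a fitted effect of over 60% in size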
BLM helicase inh-2: qHTS for Inhibitors of WRN Helicase: BLM Helicase Counterscreen for WRN Inhibitors; shares compounds with WRN helicase inh-1; Potency, µM (doses to about 57.1 µM), for inactives: at the highest dose activity change, negative = inhibition, hits mostly inhibitors; Recombinant BLM helicase DNA unwinding, red fluorescence; actives 60% (n = 610); AID 720503, 2013; also: nearly all actives have a fitted effect of over 60% in size
* hit, by the source's call; i = inactive; ? = inconclusive; . = not tested or not shown. The list is not random: actives were taken first. Their share in the collection is about 0.87%. Calls follow the shape of the dose curve; as a rule, active = well fitted curve in the direction sought with a large enough effect; inconclusive = small, poorly fitted or top-dose-only effect, or another doubt; inactive = no such curve, though single readings can be large; an effect the other way counts as inactive or inconclusive. Potency is read from the fitted curve at half-maximal effect.

SMILES | RECQ1 helicase | FEN1 inh | WRN helicase inh-1 | BLM helicase inh-1 | APE1 inh | WRN helicase inh-2 | TO displacement | BLM helicase inh-2
COc1ccc(Br)cc1CNC(=O)CN1C(=O)c2cccnc2Oc2ccc(C)cc21 | . | -12% | . | -22% | . | . | . | .
CCN(CC)c1ccc(/C=C2\C(=O)c3ccc(C(=O)O)cc3C2=O)cc1 | 2% | 40µM* | 40µM* | -11% | ? | 22µM* | 124% | ?
CCN(Cc1ccccc1)S(=O)(=O)c1ccc(-c2coc(C)n2)cc1 | . | -8% | . | -3% | . | . | . | .
COc1ccc(Nc2nc(N)c3cc(OC)c(OC)cc3n2)cc1 | . | ? | . | 16µM* | . | 22µM* | ? | 22µM*
Oc1ccc2ccccc2c1N=Nc1ccc(F)cc1 | -4% | -1% | -14% | 25% | 0% | . | . | .
O=C1c2c(O)cccc2[C@H]([C@@H]2O[C@H](CO)[C@@H](O)[C@H](O)[C@H]2O)c2cc(CO)cc(O)c21 | . | . | . | . | -3% | . | . | .
CCOC(=O)N1CCC(NC(=O)c2cc3c(-c4ccc(OC)c(OC)c4)nn(C)c3s2)CC1 | -8% | ? | -8% | -4% | -1% | . | . | .
Cc1cc(C)cc(NC(=O)C(CC(C)C)NC(=O)C2CCCCC2)c1 (centres undefined) | . | -3% | . | -1% | . | . | . | .
Cc1cc(C(C)C)n2c(nc3ccccc32)c1C#N | -6% | . | . | -1% | -1% | . | . | .
O=C1NN(c2ccc(Cl)c(Cl)c2)C(=O)/C1=C/c1ccc(-c2ccccc2C(=O)O)o1 | . | ? | 32µM* | -2% | -23% | 19µM* | -17% | -23%
CCc1cc(C(=O)N=Nc2c(O)[nH]c3ccc([N+](=O)[O-])cc23)c2ccccc2n1 | 1% | ? | ? | 18µM* | -11% | 19µM* | 15µM* | 17µM*
COc1ccc(NC(=O)Cn2c(=O)n(-c3ccc(OC)cc3)c(=O)c3sc4ccccc4c32)cc1 | . | 4% | . | -6% | . | . | . | .
COc1cc(OC)c2c(C)c(CC(=O)NCc3ccccc3OC)c(=O)oc2c1 | . | 2% | . | -2% | . | . | . | .
CCc1ccc(CNC(=O)CCn2c(=O)c3cccn3c3ccc(F)cc32)cc1 | . | 26% | . | -1% | . | . | . | .
CC1=NN(c2ccc(C(=O)O)cc2)C(=O)/C1=C\c1ccc(OC(=O)c2cccs2)cc1 | -5% | 50µM* | 5.3µM* | -4% | ? | 17µM* | -7% | ?
Cc1cccc(-n2c(O)c(C=Nc3cc(O)ccc3C)c3ccccc3c2=O)n1 | -1% | 0% | -7% | -19% | -3% | . | . | .
C/C(=N\NC(=O)Cc1cccn1C)c1ccco1 | ? | -15% | -9% | -7% | ? | . | . | .
O=C(N/N=C/c1ccc(O)c(O)c1)N/N=C/c1ccc(O)c(O)c1 | . | 2.5µM* | 4µM* | 7.9µM* | -95% | 0.96µM* | ? | 1.1µM*
Brc1ccc2c(ccc[n+]2CCc2ccccc2)c1 | . | 16% | . | . | . | . | . | .
COc1ccc(OC)c(NC(=O)CSc2cn(CC(=O)N3CCCCCC3)c3ccccc23)c1 | . | -15% | . | 1% | . | . | . | .
CCOc1cc(/C=C2/SC(=S)N(CC3CCCO3)C2=O)ccc1O (centres undefined) | 14µM* | -33% | 35µM* | -13% | -10% | ? | 18% | 22µM*
COc1ccc(-n2cccc2/C=C2\C(=N)N3N=C(C(C)C)SC3=NC2=O)cc1 | -12% | -27% | -24% | -13% | -6% | . | . | .
COC(=O)c1cc(NC(=O)c2ccc3c(c2)NC(=O)c2ccccc2S3)cc(C(=O)OC)c1 | . | 2% | . | ? | -36% | 14µM* | 206% | 1.9µM*
Oc1ccc(/C=N/Nc2ncnc3c2ncn3Cc2ccccc2)cc1O | -19% | 2% | ? | -18% | ? | 7.6µM* | 19µM* | 2.4µM*
COc1ccc(OC)c(/C=N/Nc2nc(C)cc(=O)[nH]2)c1 | . | -16% | 89µM* | -1% | -15% | -13% | -4% | -20%
SMILES | RECQ1 helicase | FEN1 inh | WRN helicase inh-1 | BLM helicase inh-1 | APE1 inh | WRN helicase inh-2 | TO displacement | BLM helicase inh-2
COc1cc(OC)c(NC(=O)C(CC(C)C)N2Cc3ccccc3C2=O)cc1Cl (centres undefined) | . | -28% | . | -14% | . | . | . | .
CN(C)c1ccc(/C=C/c2ccc3ccccc3[n+]2C)cc1 | ? | 40µM* | 40µM* | ? | -2% | 24µM* | 27µM* | 27µM*
Cc1cc(C)n2nc(C(=O)OCC(=O)c3cc(C)n(CC4CCCO4)c3C)nc2n1 (centres undefined) | 7% | 3% | 1% | -5% | -4% | . | . | .
O=c1c(C(c2ccc(O)cc2)c2c(O)nc3n(c2=O)CCS3)c(O)nc2n1CCS2 | i | -2% | 15µM* | -3% | 1% | ? | -8% | ?
CN(C)CCCNc1nc2cc(-c3ccc4c(ccn4C)c3)sc2c(=O)n1C | . | . | ? | . | . | 24µM* | 24µM* | -14%
N#C/C(=C\c1ccc(-c2ccc(Cl)c(C(=O)O)c2)o1)c1nc2ccccc2[nH]1 | . | -33% | . | ? | 27µM* | 19µM* | ? | 14µM*
C#Cc1ccc([C@@H]2C=C(C(=O)NCc3ccccc3)O[C@H](OCc3ccc(CO)cc3)C2)cc1 | ? | -24% | -13% | -8% | -4% | . | . | .
N=C1S/C(=C\c2ccco2)C(=O)N1c1ccc2c(c1)OCO2 | -14% | -14% | ? | ? | ? | ? | -30% | 19µM*
Cc1csc2nc(COC(=O)c3ccccc3NC(=O)COc3ccccc3F)cc(=O)n12 | . | 4% | . | -21% | . | . | . | .
CC(C)CNC(=O)c1ccccc1NC(=O)c1ccc(CSc2ccccc2)cc1 | -14% | -3% | -2% | -13% | -1% | . | . | .
C1=CC2c3ccccc3NC(c3ccncc3)C2C1 (centres undefined) | -23% | -10% | -28% | -16% | ? | . | . | .
Cc1ccc(NC2c3ncccc3C(=O)N2c2ccccc2C)cc1C (centres undefined) | 1% | -9% | 45µM* | -11% | -3% | 2% | -3% | -16%
